# S1P4 ag – agonists of human S1P4 receptor. O95977. S1P4-expressing cell line, agonist reporter assay. activation, % at 4.98 µM. hit rate 0.35% among 220,000; in the data active = activation above about 11%;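 note: 0% = DMSO vehicle and 100% = reference agonist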
# Target sequence (O95977 whole entry, looked up): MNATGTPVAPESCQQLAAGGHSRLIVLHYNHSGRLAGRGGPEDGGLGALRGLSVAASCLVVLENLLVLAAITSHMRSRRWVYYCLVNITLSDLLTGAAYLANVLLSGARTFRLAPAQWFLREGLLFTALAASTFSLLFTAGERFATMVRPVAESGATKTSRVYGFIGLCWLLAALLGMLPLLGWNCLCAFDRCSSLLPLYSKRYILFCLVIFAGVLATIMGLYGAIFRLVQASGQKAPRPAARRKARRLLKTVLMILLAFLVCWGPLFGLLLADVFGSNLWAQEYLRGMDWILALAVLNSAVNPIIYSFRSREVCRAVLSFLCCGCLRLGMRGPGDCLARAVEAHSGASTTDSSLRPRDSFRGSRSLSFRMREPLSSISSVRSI
# Hsp70 activator – Hsp70 transcriptional activation, primary screen; activation, % at 10 µM; AID 1203; hit rate 0.04% among 200,000; HeLa Hsp70 promoter luciferase reporter, luminescence; scaled: vehicle 0, proteasome-inhibitor control 100%;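 active = activation above the mean across all tested compounds plus 3 SD, cutoff set per campaign, cut at about 5.5% in these data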;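 note: 100% = MG132 at 30 µM as the positive control and 0% = DMSO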
# S1P4 antag – blocks the human S1P4 receptor; AID 1510; O95977; S1P4-expressing cells, antagonist mode, reporter read-out; inhibition, % at 4.98 µM; hit rate 0.26% among 220,000; in the data active = inhibition above about 29%;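 note: 0% = wells stimulated with agonist and 100% = vehicle wells without agonist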
# CHOP inhibitor – blocks CHOP induction under ER stress. hit rate 3.8% among 220,000. CHO-K1 CHOP-promoter luciferase, tunicamycin-induced, 15-18 h. inhibition, % at 10 µM;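 active = compounds that reduced the stress-induced luciferase reporter signal by more than about 70% of percent inhibition, limit read from the data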;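 note: 0% = tunicamycin plus vehicle and 100% = wells without tunicamycin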
# CHOP confirm – confirmation of CHOP induction inhibitors; shares compounds with CHOP inhibitor; CHO-CHOP promoter luciferase reporter, tunicamycin-induced, luminescence; inhibition, % at 10 µM; hit rate 45% among 2,100;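 active = mean of three repeat readings of reporter signal inhibition above a set limit, cut at about 70% in these data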;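 note: 0% = tunicamycin plus vehicle and 100% = wells lacking tunicamycin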
# An asterisk follows results filed as active; . = no result shown. A selection: hits, their analogues and other compounds. The true share with any hit is near 4.2%.
SMILES,S1P4 ag,Hsp70 activator,S1P4 antag,CHOP inhibitor,CHOP confirm
CN1CCN(c2nc([N+](=O)[O-])nn2C)CC1,1,0,-39,-11,.
O=c1[nH]c(=O)n(C2CCCCC2)c(O)c1/C=C/C=Nc1ccccc1,0,.,-5,100*,36
CN1CCN(c2ccc([N+](=O)[O-])c(N3CCCCC3)c2)CC1,-1,0,-8,-3,.
CCOC(=O)c1c(-n2c(C)cc(C=C3C(=O)NC(=S)NC3=O)c2C)sc2c1CCCC2,4,0,-9,107*,140*
O=C(COc1ccccc1)Nc1ccc(Cl)cc1C(=O)c1ccccc1,-1,0,-7,96*,5
CCOC(=O)c1c(NC(=O)c2c(N)n(CCCOC)c3nc4ccccc4nc23)sc2c1CCCC2,-1,0,2,27,.
CCN1C(=O)/C(=C/c2ccc(N(CC)CC)cc2OC)C(=O)NC1=S,0,0,-8,100*,-15
CCCCCCCSc1cc(OC)c(CCNC)cc1OC,1,0,-12,100*,3
CCCCCCOC(=O)c1ccccc1N,-2,0,-6,97*,103*
C=C1C(=O)O[C@@H]2C[C@@H](C)[C@@H]3C=CC(=O)[C@@]3(C)[C@@H](O)[C@H]12,.,.,.,107*,119*
CCCCn1c(N)c(C(=O)OCCOC)c2nc3ccccc3nc21,1,.,4,-9,.
CCCCCSc1cc(OC)c(CCNC)cc1OC,1,0,-17,17,.
Nc1cc(Cl)c2nonc2c1[N+](=O)[O-],2,0,-3,108*,121*
CC(O)(CS(=O)(=O)c1ccccc1)C(=O)Nc1ccc(C(F)(F)F)cc1 (centres undefined),-2,0,-23,-6,.
O=C1NC(=S)NC(=O)C1=Cc1cccn1-c1ccc(O)cc1,0,0,-15,107*,-267
O=c1[nH]c(=O)n(-c2ccccc2)c(O)c1/C=C/C=Nc1ccccc1,3,0,-14,-1,.
Cc1cccc(-n2c(O)c(C=Nc3ccc(Br)cn3)c(=O)[nH]c2=O)c1,1,0,-1,10,.
O=C(COC(=O)c1ccc(O)cc1)Nc1ccc(Cl)cc1C(=O)c1ccccc1,2,0,-9,102*,41
COc1ccc(C=C2C(=O)N(C)C(=O)N(C)C2=O)cc1CSc1ccccn1,0,0,-23,-14,.
Cc1ccc(NC(=O)CN2C(=O)CN=C(c3ccccc3)c3cc(Cl)ccc32)cc1,2,0,-13,107*,34
CCC(=NCCCN1CCOCC1)c1c(O)n(-c2ccccc2C)c(=O)[nH]c1=O,1,.,-5,9,.
COCCCn1c(N)c(C(=O)NCCC(C)C)c2nc3ccccc3nc21,5,0,-13,99*,99*
CCCCCCn1c(O)c(/C=N/N2CCCCCC2)c(=O)[nH]c1=O,1,.,-17,-10,.
C=CCn1c(O)c(C(CC)=Nc2ccc(N(CC)CC)cc2)c(=O)[nH]c1=O,0,0,-9,103*,96*
CCOC(=O)c1sc(N=Nc2c(O)[nH]c(=O)[nH]c2=O)c(C(=O)OCC)c1C,1,0,-11,105*,106*
SMILES,S1P4 ag,Hsp70 activator,S1P4 antag,CHOP inhibitor,CHOP confirm
CCCCn1c(O)c(C(CC)=Nc2ccc(OC)cc2OC)c(=O)[nH]c1=O,1,0,-8,57,.
O=C1NC(=O)N(Cc2ccccc2)C(=O)/C1=C/C=C/c1ccco1,-3,.,4,12,.
O=c1[nH]c(O)c(C=Nc2ccccc2Sc2ccccc2)c(=O)[nH]1,-2,.,5,100*,-34
COc1ccccc1CCNCc1cc2c(cc1[N+](=O)[O-])OCO2,-1,0,-14,-18,.
CCOC(=O)c1c(/N=C/c2c(O)n(-c3cccc(C)c3)c(=O)[nH]c2=O)sc2c1CCCC2,0,0,0,98*,88*
CCOc1ccc(N=Cc2c(O)n(C(C)(C)C)c(=O)[nH]c2=O)cc1,1,0,-16,99*,127*
